This is one part of a sample in which hits are shown more often than they occur.
Tgondii IFNg – T. gondii growth inhibition with IFN-gamma, primary screen, cell-based; Toxoplasma gondii growth in IFN-gamma-treated host cells; active compounds read low; activity change, negative = inhibition, % (no concentration beside the values); hit rate 3.8% among 69,000; AID 1259416, 2018; in the data active means activity change below about -70%, passing the limit was not always enough;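 further: host cells are HeLa cells infected with Toxoplasma gondii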
Numbers without * were called inactive; i = inactive; ! = a repeat was not active.

SMILES	Tgondii IFNg
Cc1cccc(C)c1NC(=O)c1cc2cccnc2n(Cc2ccccc2)c1=O	-17
CCN1C[C@H]2CN(Cc3cccs3)C[C@H]2C1=O	-43
O=C(NCc1ccc(F)cc1)c1cc2cccnc2n(Cc2ccc(Cl)cc2)c1=O	-37
C=CCN1CC[C@@H]2[C@@H]1CCN2c1ncc(F)cn1	3
CCN1C[C@H]2[C@H](OC)CCN(C(=O)c3ncccn3)[C@H]2C1	171
O=[N+]([O-])c1ccc(O)c([N+](=O)[O-])c1	-79*!
CC(=O)O[C@H]1C[C@@H](OC(C)=O)C(C)(C)C2C[C@@H](OC(C)=O)[C@]3(C)C(CC[C@@]4(C)[C@H](c5ccoc5)C(=O)[C@H]5O[C@]543)[C@]21C (stereo partly specified)	15
Cc1cc(C)c(NC(=O)c2cc3cccnc3n(Cc3ccccc3F)c2=O)c(C)c1	-83*
c1ccc(CCN2CCCC3(CCNC3)C2)cc1 (stereo unspecified)	-49
C[C@]12CC[C@H](O)C[C@H]1CC[C@@H]1[C@@H]2CC[C@]2(C)[C@@](O)(c3ccoc3)CC[C@]12O	-3
Cc1ccc(NC(=O)c2c(O)c3cccnc3n(Cc3ccccc3)c2=O)cc1C	94
CN(C)C[C@@H]1CC2CN(c3ncc(F)cn3)CCC2N1C (stereo partly specified)	-57
O=C1/C(=C/c2ccccc2)C[C@@]2(O)C3Cc4ccc(O)c5c4[C@@]2(CCN3CC2CC2)[C@H]1O5	-76*!
CCCCOC(=O)c1ccc(NC(=O)c2cc3cccnc3n(Cc3ccccc3F)c2=O)cc1	-20
Cc1noc(C)c1CN1CCO[C@H]2CN(Cc3cccs3)C[C@@H]21	325
O=C(C[C@@H]1COC[C@H]2CNC[C@@H]21)NCCc1ccncc1	3
CCN1CCN(C(=O)Cc2ccc(Nc3ncc(F)c(Nc4ccc(C(=O)Nc5ccccc5Cl)cc4)n3)cc2)CC1	-73*
c1ccc(CN2C[C@@H]3CN(CC4CC4)C[C@H]3C2)nc1	67
CCCN1CCC[C@@H]2Cc3nc(N)ncc3C[C@H]21	13
OCCN1CCOC2C(Cn3ccnc3)CCC21 (stereo unspecified)	2
COc1ccc2n[nH]c(CN3C[C@@H]4[C@H](C3)[C@H]3CC[C@@H]4O3)c2c1	27
O=C(NCc1ccco1)c1cc2cccnc2n(Cc2ccc(F)cc2)c1=O	-95*
O=C(Nc1cccc(F)c1)c1cc2cccnc2n(Cc2ccccc2F)c1=O	82
O=C(NCC1CC1)c1c(O)c2cccnc2n(Cc2ccccc2)c1=O	-92*
CCOc1ccccc1NC(=O)c1cc2cccnc2n(Cc2ccccc2)c1=O	22
SMILES	Tgondii IFNg
CC(=O)[C@H]1CC[C@H]2[C@@H]3CC[C@H]4C[C@H](O)CC[C@]4(C)[C@H]3C(=O)C[C@]12C	17
Fc1cccnc1O[C@@H]1CN(Cc2ccoc2)[C@H]2CCCO[C@@H]12	9
COc1ccc(NC(=O)c2cc3cccnc3n(Cc3ccc(Cl)cc3)c2=O)cc1	i
C[C@]12CC[C@H](OC3OC(O)C(O)C(O)C3O)C=C1CCC1C2CC[C@]2(C)[C@@H](c3ccc(=O)oc3)CC[C@]12O (stereo partly specified)	-80*
O=C(Nc1cccc(F)c1)c1c(O)c2cccnc2n(Cc2ccccc2)c1=O	107
CCCCNC(=O)c1cc2cccnc2n(Cc2ccccc2)c1=O	-6
Cn1ccnc1C1(O)CCCC2CNCC21 (stereo unspecified)	29
CN1C2CCC1CC(OC(=O)CNC1CCCCC1)C2 (stereo unspecified)	-5
O=C(Nc1ccc(Cl)cc1)c1c(O)c2cccnc2n(Cc2ccccc2)c1=O	44
CCO[C@@H]1CC[C@@H]2[C@H]1OCCN2Cc1cc(C)on1	-12
CN1C(=O)COc2c(C(=O)NC3CN4CCC3CC4)cc(Cl)cc21 (stereo unspecified)	10
O=C(NCCc1c[nH]c2ccccc12)c1cc2cccnc2n(Cc2ccc(F)cc2)c1=O	-41
COc1cccc([C@@H]2CCN(Cc3n[nH]c(C)c3Cl)C[C@H]2O)c1	3
CC(C)N1C2CCC1CN(c1ncccn1)C2	104
Cn1cc(CN2CC[C@H]3[C@@H]2CCN3C(=O)Cc2cccc(F)c2)cn1	-6
O=C(NCc1cccc(Cl)c1)c1c(O)c2cccnc2n(Cc2ccccc2)c1=O	-107*
O=C(Nc1ccc2c(c1)OCCO2)c1c(O)c2cccnc2n(Cc2ccccc2)c1=O	211
CCCCCN1CC2CN(C(=O)Cc3ccc(Cl)cc3)CC21 (stereo unspecified)	-7
COCC(C)NC(=O)c1cc2cccnc2n(Cc2ccc(F)cc2)c1=O (stereo unspecified)	-50
CCOCCCNC(=O)c1cc2cccnc2n(Cc2ccc(F)cc2)c1=O	-23
Cc1noc(C)c1CN1CCCC2(CN(CC(=O)O)CCO2)C1 (stereo unspecified)	0
CCOc1ccccc1NC(=O)c1cc2cccnc2n(Cc2ccc(F)cc2)c1=O	5
C[C@]12CCC(=O)C=C1CCC1C2CC[C@@]2(C)C1CC[C@H]2O (stereo partly specified)	11
O=C(NCc1ccc(Cl)cc1)c1c(O)c2cccnc2n(Cc2ccccc2)c1=O	-98*
O=C(Nc1ccc2c(c1)OCO2)c1cc2cccnc2n(Cc2ccc(F)cc2)c1=O	233
SMILES	Tgondii IFNg
Cc1cc(CN2CCO[C@@H]3[C@H]2CC[C@H]3OCC(C)C)no1	-8
CO[C@H]1[C@H](O)[C@@H](O[C@H]2CC[C@]3(C=O)C4CC[C@]5(C)[C@@H](C6=CC(=O)OC6)CC[C@]5(O)C4CC[C@@H]3C2)O[C@@H](C)[C@@H]1O (stereo partly specified)	-83*
CC1(C)CC[C@]2(C(=O)O)CC[C@]3(C)[C@H](C(=O)C=C4[C@@]5(C)C=C(C#N)C(=O)C(C)(C)[C@@H]5CC[C@]43C)[C@@H]2C1	-79*
O=C(c1ccnnc1)N1C[C@H]2CN(Cc3ccccc3)C[C@H]2C1	-35
O=C(Nc1ccc(Br)cc1F)c1cc2cccnc2n(Cc2ccccc2F)c1=O	31
COCCN1CCC2(COCc3cnc(N4CCOCC4)nc32)C1 (stereo unspecified)	-91*
C[N+]1(C)CCc2cc3c(cc2[C@H]1C1OC(=O)c2c1ccc1c2OCO1)OCO3 (stereo partly specified)	15
COCCN1CCN(Cc2nccs2)Cc2cccnc21	204
O=C(NCc1ccco1)c1c(O)c2cccnc2n(Cc2ccccc2)c1=O	-99*
O=C(NCC1CCOCC1)c1cnc(Nc2ccc(Cl)cc2Cl)nc1C(F)(F)F	-74*
CC(C)CN1C[C@H]2CN(Cc3ccncc3)C(=O)[C@@H]2C1	5
O=c1cccc2n1C[C@@H]1C[C@H]2CN(Cc2cn[nH]c2-c2ccc(F)cc2)C1	2
Cc1nc(CCNC(=O)[C@@]23CNC[C@@H]2CN(C)C3)cc(=O)[nH]1	-2
COc1ccc2c(c1)C1(CCN(C(=O)c3cnc4ccccc4n3)CC1)CC2CC(=O)O (stereo unspecified)	1
C=CCOC(=O)N1CCOC2(CNCCOC2)C1 (stereo unspecified)	10
COc1ccccc1NC(=O)c1cc2cccnc2n(Cc2ccc(Cl)cc2)c1=O	35
Cc1ccc(-c2nccn2CCc2cnc[nH]2)c(C)c1F	-3
Cc1cnc(N2CCN3C[C@H](OCCN(C)C)C[C@@H]3C2)nc1	-11
O=C(NCc1ccccc1Cl)c1cc2cccnc2n(Cc2ccccc2)c1=O	-3
CC(C)CCNC(=O)c1cc2cccnc2n(Cc2ccc(F)cc2)c1=O	-25
